D1 potentiator – enhances dopamine response at the human D1 receptor | HEK293 TREx D1 cells, calcium flux, dopamine EC20 potentiation | potentiation, % at 10 µM | 0.036% of 360,000 active; in the data active means potentiation above about 30%; further: 0% is about no effect
Target sequence (P21728 whole entry, looked up): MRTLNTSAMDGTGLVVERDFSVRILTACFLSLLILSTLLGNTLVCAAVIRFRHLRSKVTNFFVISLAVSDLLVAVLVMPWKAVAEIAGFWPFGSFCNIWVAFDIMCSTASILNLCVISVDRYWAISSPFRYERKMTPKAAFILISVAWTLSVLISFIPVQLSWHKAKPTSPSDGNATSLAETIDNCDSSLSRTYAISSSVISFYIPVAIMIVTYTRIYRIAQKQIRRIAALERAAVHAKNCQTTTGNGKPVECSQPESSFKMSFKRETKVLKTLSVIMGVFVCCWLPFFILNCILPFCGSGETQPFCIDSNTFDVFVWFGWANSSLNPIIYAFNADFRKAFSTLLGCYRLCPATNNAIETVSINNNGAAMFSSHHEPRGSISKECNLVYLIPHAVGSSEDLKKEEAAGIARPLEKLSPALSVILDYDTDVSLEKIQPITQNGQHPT
D1 ag – agonists of human D1 dopamine receptor. P21728. 1% of 360,000 active. AID 504660. HEK293 T-REx D1 cells, calcium flux, agonist mode. activation, % at 2 µM; further: 0% is about no effect
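Tetracycline-induced HEK293 TREx D1 cells, force-coupled to calcium signalling, were dye-loaded with a no-wash calcium kit. Compound was pin-added after a 10 s baseline. Fluorescence was read kinetically at 1 cycle/s for 180 s, with calcium rises flagged as agonism.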
LDHA inh – inhibitors of human lactate dehydrogenase A | purified LDHA, NADH/diaphorase-resazurin fluorescence; stronger effect = lower value | activity change, % (values are at about 110 or 230 µM) | 0.15% of 480,000 active | AID 1347041; in the data active means activity change below about -30%;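 further: plate controls were DMSO wells for no effect and wells without enzyme for full effect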
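Resorufin fluorescence (ex540/em590), read at 0 and 20 min after diaphorase/resazurin addition, reports the NADH left after a 5 min room-temperature reaction of 2 nM human LDH5 with 0.06 mM NADH and 0.2 mM pyruvate.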
TRHR enhancer – allosterically enhances the human TRH receptor | P34981 | TRHR cells, fluo-8 calcium fluorescence, EC20 TRH enhancement | enhancement, % at 2 µM | 0.66% of 360,000 active | AID 493056; in the data active means enhancement above about 30%; further: 0% is about no effect
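TRHR-expressing cells loaded with fluo-8 calcium dye were read kinetically (ex 480/em 530) during compound addition, then stimulated with an EC20 of TRH (10 nM final). Enhancement of the Gq-mediated intracellular calcium response was scored.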
TRHR agonist – agonists of human TRH receptor; P34981; 0.18% of 360,000 active; AID 493084; activation, % at 2 µM; TRHR cells, calcium flux fluo-8, FDSS agonist mode; further: 0% is about no effect
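Read-out: compound-evoked intracellular calcium rise in TRHR cells, fluo-8 dye, kinetic FDSS fluorescence at 1 s/cycle following a 10-cycle baseline. Cells cultured overnight before dye loading (30 min–1.5 h, RT).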
D1 antag – blocks dopamine activation of the human D1 receptor; 3.2% of 360,000 active; activity change, negative = inhibition, % at 10 µM; HEK293 TREx D1 cells, calcium flux, dopamine EC80; stronger effect = lower value; P21728; AID 504652; in the data active means activity change below about -30%; further: on the % scale 0 is the no-effect control and ±100 the full control effect
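HEK293 T-REx cells expressing inducible, force-coupled D1 receptor; no-wash Ca dye, 30–90 min RT. Cmpd → 180 s read at 1 Hz → EC80 DA → 180 s read.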
* hit, by the source's call; x = no result shown; ! = a repeat was not active. An excerpt weighted towards active compounds, which were near 3.6% of everything screened. Unless noted, no stated cut-off is given here; in the data, active means activation above about 30%; inactive means the rest.

SMILES	D1 potentiator	D1 ag	LDHA inh	TRHR enhancer	TRHR agonist	D1 antag
CN(CC(=O)N1CCN(c2oc(-c3ccco3)nc2C#N)CC1)Cc1cccc(Cl)c1Cl	x	x	0.1	x	x	x
Cc1csc(SCc2nnc(-c3ccccc3Br)o2)n1	3.6	3.8	3.3	-7.3	-0.4	22.6
O=C(Nc1nnc(N2CCCCCC2)s1)c1cc(-c2ccc(Br)cc2)on1	-0.3	0.2	-0.4	0.2	0.5	-47.6*
N#C/C(=N\Nc1ccc(Cl)c(Cl)c1)C(=O)C1CC1	-4.8	23.0	-7.1	-3.0	0.2	-44.3*
Cc1ccc(NC(=O)C(C#N)=C2CCCCCC2)c(C)c1	x	x	1.2	x	x	x
COc1ccc(S(=O)(=O)N2c3ccccc3OCC2C)cc1 (stereo not given)	2.1	-1.1	-1.6	-2.3	-0.5	11.7
O=C(CSc1cccc2cccnc12)N/N=C/c1cccc(O)c1	-0.6	2.7	-1.2	11.4	-0.2	4.5
CCOc1ccc(C(=O)CCC(=O)N(CC)CC(=O)NCc2cccs2)cc1	7.6	-0.3	3.4	-3.1	-0.4	-11.5
CCOC(=O)C1CCCN(C(=O)c2cc(-c3ccc(C)cc3)on2)C1 (stereo not given)	-9.4	1.5	-5.6	-4.2	-0.4	-49.0*
Cc1[nH]cc(Br)c(=O)c1Oc1ncc(C(F)(F)F)cc1Cl	-8.3	1.7	-2.5	-6.6	-0.2	-35.4*
CCCCOC(=O)C[N+](C)(C)CCOC1CC2CCC1(C)C2(C)C (stereo not given)	-2.4	0.5	5.0	6.2	0.1	1.8
O=C(CN1C(=O)C2C3C=CC(C3)C2C1=O)NCc1ccco1 (stereo not given)	30.7*	0.8	-1.2	8.7	0.0	21.9
CCCN(CC(=O)Nc1ccccc1OC)C(=O)c1cc(=O)c2ccccc2o1	x	x	1.7	x	x	x
CCCCCn1nc(C(=O)Nc2cc(F)ccc2C)c2ccccc2c1=O	x	x	8.5	x	x	x
O=c1[nH]ncc2c3ccccc3n(Cc3ccc(F)cc3)c12	0.6	1.7	-7.7	7.8	-0.2	-0.9
COc1ccc(NS(=O)(=O)c2ccc(N3CCCCS3(=O)=O)cc2)cc1Cl	-0.4	19.8	4.3	-0.4	1.1	-30.3*
CC(NC(=O)c1cccc(S(=O)(=O)Nc2ccc3c(c2)OCO3)c1)c1cccc(Cl)c1 (stereo not given)	x	x	18.4	x	x	x
CCCCCC/C(=N/O)c1ccccn1	-1.4	4.8	1.8	-3.9	-0.6	-37.1*
Cc1cc(/C=N/NC(=O)c2ccncc2)c(C)n1-c1ccccc1	-5.3	1.5	2.7	-6.4	-1.0	-2.5
CCOC(=O)C1=C(c2ccccc2)N=c2s/c(=C\c3ccco3)c(=O)n2C1c1cccs1 (stereo not given)	-3.8	1.0	5.3	5.6	1.5	-5.8
O=C(O)c1cc(-c2ccc3c(c2)OCO3)nc2ccc(Cl)cc12	1.2	2.6	-3.2	33.5*	-0.3	-11.8
CCOC(=O)C1=CN(c2ccc(C)cc2)C=C(C(=O)OCC)C1c1cccc(OCC)c1	x	x	4.8	x	x	x
CN1CCN(c2ccc(NC(=O)c3ccc(Oc4ccccc4)cc3)cc2)CC1	x	11.0	-2.0	0.1	-0.9	-58.4*
CC(=O)c1cn(CCOc2cc(C)ccc2C)c2ccccc12	-9.7	11.6	0.8	-13.0	-0.3	-13.8
CCC(C)NCCOCCOc1ccc(Cl)c(C)c1C (stereo not given)	-3.4	33.9*	-15.5	7.5	1.8	-4.5
SMILES	D1 potentiator	D1 ag	LDHA inh	TRHR enhancer	TRHR agonist	D1 antag
Cc1ccc(NC(=O)Cn2cc(C(=O)C3CC3)c3ccccc32)c(C)c1	-2.5	-1.7	-1.8	36.3*!	0.8	0.4
c1ccc(-c2ccccc2OCCCN2CCOCC2)cc1	-1.1	-0.4	-30.1*	1.9	0.2	-3.8
CSc1ccc(/C=C/C(=O)NCc2ccc(F)cc2)cc1	x	x	6.1	x	x	x
COc1ccc(-c2noc(CSc3nnc(-c4ccccc4)n3C)n2)cc1	0.7	6.0	-1.1	2.2	-0.5	-2.5
O=C1/C(=C/c2ccc(N3CCCC3)cc2)NC(=S)N1C1CC1	3.0	204.7*	4.3	9.5	91.4*	-5.5
COc1ccc(/C=C(\NC(=O)c2ccccc2)C(=O)NCc2ccco2)cc1	-2.5	1.9	-5.5	-10.6	-0.2	-30.7*

Screens: PubChem BioAssay, National Center for Advancing Translational Sciences (NCATS)
